Bioassay records from PubChem.
Sampled rows, rich in hits. Any-hit rate of the full collection: about 8.2%.
SW480 rerep: induces DNA re-replication in SW480 colon adenocarcinoma cells | SW480 DNA re-replication, Hoechst DNA content imaging, 48 h | Potency, µM (series often up to 46.1 µM), without a hit: at the top dose re-replication activation, hits mostly activators | 340,000 tested, 1.8% active | AID 624297; further: % of control where 0% means no effect; nearly all actives have a fitted effect of over 55% in size
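Quantitative HTS format with DMSO vehicle controls; 48 hr drug incubation at 37 C, then 40 min Hoechst staining and scanning imager measurement at 405 nm excitation.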
ELG1 DNA repair: blocks ELG1-dependent DNA repair in HEK293T cells | HEK293T ELG1-luciferase reporter, luminescence, 16 h; DNA damage induced by 5-fluorouridine | Potency, µM (titrated, usually from 46.1 µM), for the others: top-dose activity change, negative = inhibition, hits mostly inhibitors | 330,000 tested, 2.3% active; further: on the % scale 0 is the no-effect control and ±100 the full control effect; nearly all actives have a fitted effect of over 55% in size
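Reporter activity after DNA damage by 5-fluorouridine is monitored. Compound-treated cells incubate 16 hr at 37 °C, then ONE-Glo is added for 30 min before luminescence reading.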
KB-V1 cytotox: KB-V1 MDR subline cytotoxicity. KB-V1 MDR cells viability, CellTiter-Glo, 72 h. Potency, µM (series often up to 46.1 µM), actives largely listed as cytotoxic. 400,000 tested, 3.4% active. AID 1347076; further: on the % scale 0 is the no-effect control and ±100 the full control effect; nearly all actives have a fitted effect of over 60% in size
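Following 72 h at 37 degrees C with compound, KB-V1 cell viability was read by CellTiter-Glo luminescence, medium being phenol-red-free DMEM plus 10% FBS; concentration-response parameters came from normalized, curve-fitted qHTS data.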
MCF10A rerep: DNA re-replication induction in MCF 10a cells; MCF 10A DNA re-replication, Hoechst nuclear intensity, 48 h; 350,000 tested, 2.9% active; Potency, µM (top dose mostly 46.1 µM), for inactives: top-dose activity, positive = re-replication, hits mostly activators; further: % of control where 0% means no effect; nearly all actives have a fitted effect of over 50% in size
KB-3-1 cytotox: KB-3-1 parental cell cytotoxicity | KB-3-1 viability, CellTiter-Glo ATP luminescence, 72 h | Potency, µM (top dose mostly 46.1 µM), hits mostly cytotoxic | 400,000 tested, 1.4% active | AID 1347075; further: on the % scale 0 is the no-effect control and ±100 the full control effect; nearly all actives have a fitted effect of over 60% in size
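72 h, 37 °C compound treatment of KB-3-1 parental cells; CellTiter-Glo added, 10 min, luminescence read. Data corrected against DMSO-only plates and normalized before curve fitting.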
Starred values were filed as active, the others as inactive; i = inactive; ? = inconclusive; . = no result shown. The call rests on the fitted dose curve; in most records, active means well fitted curve in the direction sought with a large enough effect; inconclusive means small, poorly fitted or top-dose-only effect, or another doubt; inactive means no such curve, though single readings can be large; an effect the other way counts as inactive or inconclusive. Potency means the concentration at half of the fitted maximal effect.

SMILES	SW480 rerep	ELG1 DNA repair	KB-V1 cytotox	MCF10A rerep	KB-3-1 cytotox
Cc1cc(C)cc(NC(=S)Nc2ccc(Cl)c(Cl)c2)c1	?	?	?	?	i
O=C(Nc1ccc(N2CCOCC2)cc1)Nc1ccc(Cl)c(Cl)c1	0%	?	18µM*	-5%	?
CNS(=O)(=O)c1cccc(C(=O)OCC(=O)c2c(N)n(Cc3ccccc3)c(=O)n(C)c2=O)c1	-2%	.	?	3%	i
O=c1c2c(C(F)(F)F)cc(C(F)(F)F)nc2[nH]n1-c1ccccc1	1%	26µM*	i	8%	?
CC1=CC(C)(C)N(S(=O)(=O)c2ccc(F)cc2)c2ccc(C)cc21	-1%	-4%	7.3µM*	-5%	23µM*
COc1ccc(-c2[nH]c3ccccc3c2SCCNC(=O)c2ccc(S(=O)(=O)N(C)C)cc2)cc1	.	.	i	.	?
O=c1[nH]c(C2CCN(S(=O)(=O)c3ccccc3F)CC2)nc2c1nnn2Cc1ccc(OC(F)(F)F)cc1	-3%	18µM*	i	?	i
COC(=O)c1ccc(N2CCOCC2)c(NC(=O)Nc2cccc(OC)c2)c1	-5%	?	?	7%	i
CC1CCN(C(=O)C2CCCN(c3ncnc4c3nc3n4CCCCC3)C2)CC1 (stereo unspecified)	-4%	-21%	i	17%	i
CCOc1cccc(/C=C/c2ccc3cccc(O)c3n2)c1OC	10%	?	i	14%	?
N#CCCN1CCN(Cc2cc(-c3ccccc3)ccc2O)CC1	-1%	?	21µM*	?	i
Cc1ccc(C=Cc2ccccn2)cc1	.	.	i	.	i
N#C/C(=C\c1cn(Cc2ccc(F)cc2)c2ccccc12)C(=O)NCc1ccco1	?	?	i	-1%	i
O=C(Cc1cccs1)NCCS(=O)(=O)N1CCN(c2ccccc2F)CC1	23µM*	-14%	?	16µM*	12µM*
O=[N+]([O-])c1cc(S(=O)(=O)N2CCCCCC2)ccc1F	.	?	i	4.6µM*	?
O=C(NCc1cccnc1)c1cc(C2CCCCN2C(=O)c2ccc3ccccc3c2)on1 (stereo unspecified)	.	.	i	.	i
COC(=O)c1sc(-c2ccc(C(C)(C)C)cc2)cc1NC(=O)CSCC(=O)O	-18%	9%	?	15µM*	i
CCc1ccc(NC(=O)c2nc(SCc3ccccc3F)ncc2Cl)cc1	.	.	i	.	i
CCOc1ccc(NC(=O)Cn2c(CCC(=O)O)ccc2-c2ccc(Cl)cc2)cc1	.	.	i	.	i
CCOC(=O)c1cc2cc(OC)ccc2[nH]1	-1%	?	i	-2%	i
COc1ccc(-n2nc([N+](=O)[O-])c(=NCc3ccc4c(c3)OCO4)n2O)cc1	-1%	?	21µM*	-2%	i
S=C1NC(c2ccccc2)=CC(c2ccccc2)N1 (stereo unspecified)	-3%	-11%	i	?	i
CCCc1nc2ccccc2n1C(C(=O)NC(C)(C)C)C1CC1 (stereo unspecified)	.	.	i	.	i
CN(C)C(CNS(=O)(=O)c1ccc(Cl)cc1F)c1ccco1 (stereo unspecified)	-1%	18%	18µM*	3%	i
O=C(N/N=C/c1cc([N+](=O)[O-])ccc1O)Nc1ccccc1	?	?	i	?	?
SMILES	SW480 rerep	ELG1 DNA repair	KB-V1 cytotox	MCF10A rerep	KB-3-1 cytotox
NC(=O)/C=C\c1cn(-c2ccccc2)nc1-c1ccc2c(c1)OCCO2	0%	16µM*	15µM*	?	i
CC1CCCCN1S(=O)(=O)c1ccc(S(=O)(=O)N2CCCC2)cc1 (stereo unspecified)	-1%	-16%	i	5%	i
O=C(Nc1nnc(SCC(=O)N2CCCc3ccccc32)s1)c1cccc2ccccc12	-4%	2%	i	-2%	i
Cc1cccc(NC(=S)Nc2cccc(C)n2)n1	1%	4%	i	2%	i
Cc1cccc(N2CCN(c3nc(C)cc(C)c3C#N)CC2C)c1 (stereo unspecified)	?	?	i	18µM*	?
N#C/C(=C/c1cccc(C(F)(F)F)c1)c1nc(CCN2C(=O)c3ccccc3C2=O)cs1	-4%	0%	21µM*	6%	i
COCCCNC(=O)c1ccc(NC(=O)N2CCCCc3ccccc32)cc1	.	.	i	.	i
Cc1nnc(SC(C)C(=O)Nc2ccc(S(=O)(=O)N3CCCCCC3)cc2)s1 (stereo unspecified)	-3%	?	16µM*	14%	i
CC(C)c1ccc(NC(=O)CSc2nnc(-c3ccccc3)n2C)cc1	.	.	i	.	i
COc1cccc(C2=NOC(C(=O)NCc3ccco3)C2)c1 (stereo unspecified)	?	41%	21µM*	4.1µM*	23µM*
CN=C1S/C(=C\c2ccc(N3CCOCC3)cc2C)C(=O)N1C	1%	8.2µM*	i	-1%	i
COc1ccc(OCC(=O)NNc2c3ccccc3nc3ccccc23)cc1	-3%	?	4.6µM*	?	?
COc1cccc(-n2c(SCC(=O)Nc3nc4ccccc4s3)nc3ccccc3c2=O)c1	-5%	?	i	14%	i
CC(C)(C)C(=O)/C(=C\c1ccc([N+](=O)[O-])cc1)n1cncn1	.	12µM*	.	.	.
Clc1ccc(-n2nnnc2Sc2ncnc3sccc23)cc1	6.5µM*	.	?	10µM*	?
CCN(CC)c1ccc(NC(=O)c2cnccn2)cc1S(=O)(=O)Nc1ccc(OC)cc1	?	-24%	4.1µM*	?	?
COc1ccccc1C1CC(c2ccccc2)=NN1S(=O)(=O)c1ccccc1 (stereo unspecified)	7%	23µM*	i	14%	i
O=C(N/N=C/c1ccc([N+](=O)[O-])s1)c1ccccc1Br	10µM*	-28%	?	3%	i
COC(=O)c1cc2oc3ccccc3c2n1CC(=O)Nc1ccc(OC)c(OC)c1	.	.	i	.	i
Cc1ccc(S(=O)(=O)N2C[C@H]3N(C(=O)OC(C)C)N(C(=O)OC(C)C)C[C@H](OC(=O)Nc4c(C)noc4C)[C@@]3(O)C2)cc1	.	.	i	.	i
COc1ccc(Br)cc1C(=O)Nc1ccc2oc(-c3cccnc3)nc2c1	.	.	i	.	i
CC(=O)c1ccc(OCCCC(=O)NCc2nnc3ccccn23)cc1	-266%	?	i	8%	i
CCCCOc1cccc(C(=O)Nc2ccc3oc(-c4cccnc4)nc3c2)c1	.	.	i	.	i
